SRC1 inh: inhibitors of human steroid receptor coactivator 1 (SRC1). Q15788. inhibition, % at 3.6 µM. HEK293 GAL4-SRC1 luciferase reporter, luminescence. actives 0.12% (n = 360,000);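 active = inhibition above the campaign mean plus 3 SD, with each screening campaign given its own cutoff, cut at about 60% in these data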;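 note: 0% = DMSO treated cells and 100% = gossypol at 36 µM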
Gli-Sufu block: Gli-Sufu pathway antagonism; inhibition, % at 5 µM; AID 588413; Sufu-KO-LIGHT fibroblasts, Gli luciferase reporter luminescence; actives 0.74% (n = 340,000);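 active = inhibition above about 55%, limit read from the data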;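 note: 0% = DMSO-treated cells and 100% = wells with medium but no cells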
LRH-1 inv ag: inverse agonists of human LRH-1 (NR5A2). O00482. HEK293T StAR-luciferase reporter, LRH-1 transfected, 24 h. inhibition, % at 3.6 µM. actives 0.13% (n = 360,000);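 active = inhibition above the mean inhibition of all tested compounds plus 3 SD, cut at about 73% in these data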;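 note: 0% = DMSO wells and 100% = reporter-only cells lacking LRH-1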
COUP-TFII inh: inhibitors of human COUP-TFII (NR2F2); inhibition, % at 8.6 µM; AID 686940; actives 0.7% (n = 370,000); P24468; HEK293T NGFI-A luciferase reporter, luminescence;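 active = inhibition above a per-plate cutoff, mean inhibition of test wells between control levels plus 3 SD, cut at about 38% in these data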;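 note: cells cotransfected with COUP-TFII expression vector driving the NGFI-A reporter; 0% = median of COUP-TF2 test wells and 100% = reporter-only cells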
Target sequence (P24468 whole entry, looked up): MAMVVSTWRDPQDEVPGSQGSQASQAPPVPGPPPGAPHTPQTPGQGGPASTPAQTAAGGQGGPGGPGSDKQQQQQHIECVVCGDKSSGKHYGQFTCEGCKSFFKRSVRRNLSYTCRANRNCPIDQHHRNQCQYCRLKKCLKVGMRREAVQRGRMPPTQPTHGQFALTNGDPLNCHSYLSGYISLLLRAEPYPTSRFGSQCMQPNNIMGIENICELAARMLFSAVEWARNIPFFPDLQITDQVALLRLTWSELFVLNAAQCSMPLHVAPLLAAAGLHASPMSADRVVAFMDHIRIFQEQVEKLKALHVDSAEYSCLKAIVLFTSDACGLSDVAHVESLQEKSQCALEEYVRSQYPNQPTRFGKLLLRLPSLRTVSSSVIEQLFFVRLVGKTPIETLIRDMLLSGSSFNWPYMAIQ
NCOA2 inhibitor: human SRC2 (NCOA2) inhibition; HEK293 GAL4-SRC2 luciferase reporter, luminescence; Q15596; actives 0.17% (n = 370,000); inhibition, % at 9 µM;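 active = inhibition above the mean inhibition of all tested compounds plus 3 SD, set per campaign, cut at about 52% in these data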;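 note: 0% = DMSO treated cells and 100% = cells given Gossypol at 36 µM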
NCOA3 inh: inhibits human SRC3 coactivator; Q9Y6Q9; HEK293 GAL4-SRC3 luciferase reporter, luminescence; inhibition, % at 3.6 µM; actives 0.17% (n = 360,000);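 active = inhibition above a per-campaign cutoff, the mean of all compounds plus 3 SD, cut at about 60% in these data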;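 note: 0% = DMSO-treated cells and 100% = gossypol-treated cells at 36 µM; higher means less SRC3-driven luciferase light from the GAL4 reporter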
Gli antag conf: confirmation of Gli-SUFU pathway antagonists. shares compounds with Gli-Sufu block. Sufu-KO-LIGHT cells, Gli luciferase reporter, luminescence. inhibition, % at 5 µM. actives 40% (n = 2,500);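 active = mean inhibition at 5 µM reaching about 45%, limit read from the data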;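 note: plate controls were DMSO-treated cells for no effect and wells lacking cells for full effect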
SufuKO cytotox: cytotoxic in Gli-SUFU antagonist counter-screen | shares compounds with Gli-Sufu block | Sufu-KO-LIGHT cells cytotoxicity, ATP luminescence | cytotoxicity, % at 5 µM | actives 32% (n = 2,500);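 active = mean cytotoxicity at 5 µM above about 25%, limit read from the data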;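 note: cells exposed to compound overnight for roughly 16 to 18 hours; plate controls were DMSO wells with cells for no effect and medium without cells for full effect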
Wnt3a counter: counter-screen for Gli-SUFU antagonists: Wnt3a reporter inhibition | inhibition, % at 6.25 µM | actives 20% (n = 2,500) | shares compounds with Gli-Sufu block | Wnt-LIGHT cells, Wnt3a-driven luciferase reporter, luminescence;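 active = mean inhibition above about 25%, limit read from the data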
Gal4-VP16 ctr: VP16 inhibition counter-screen for COUP-TFII; actives 25% (n = 2,500); HEK293 Gal4-VP16 luciferase reporter, luminescence; shares compounds with COUP-TFII inh; AID 687007; inhibition, % at 8.5 µM; in the data active = inhibition above about 13%
NR2F2 inh conf: confirmation of human COUP-TFII (NR2F2) inhibitors. shares compounds with COUP-TFII inh. HEK293 NGFI-A luciferase reporter, luminescence. inhibition, % at 8.5 µM. actives 45% (n = 2,500);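 active = mean inhibition over three repeats above a set limit taken from the earlier primary screen, cut at about 38% in these data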;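 note: 100% = cells given the luciferase reporter alone without the COUP-TF2 vector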
An asterisk follows results filed as active; · = no result given. Sampled rows, rich in hits. Any-hit rate of the full collection: about 1.3%.

SMILES	SRC1 inh	Gli-Sufu block	LRH-1 inv ag	COUP-TFII inh	NCOA2 inhibitor	NCOA3 inh	Gli antag conf	SufuKO cytotox	Wnt3a counter	Gal4-VP16 ctr	NR2F2 inh conf
CC(C)(C)c1nnc(N/N=C/c2ccccc2)n(N)c1=O	-13	-13	1	19	-15	-5	·	·	·	·	·
Cc1ccc(CNC(=O)C(=O)NCC2OCCN2S(=O)(=O)c2ccc(C)cc2)cc1 (centres undefined)	-50	-4	4	19	-3	14	·	·	·	·	·
COc1ccc(-c2nc(CN3CCN(c4ncnc5ccccc45)CC3)c(C)o2)c(OC)c1	12	60*	17	52*	25	4	35	9	-3	-3	40*
O=C(CCc1ccccc1)N[C@H]1[C@@H](O)CCC[C@]12C(=O)N(Cc1ccccc1)c1ccccc12	·	·	·	-21	9	·	·	·	·	·	·
O=c1c2ccccc2sc2c(CO)ccc(NCCN3CCCCC3)c12	11	53	12	-3	-11	24	41	20	-155	·	·
Cc1ccc(Cl)cc1N1CCN(C(=O)CSc2nnc3n2C(C)(C)Cc2ccccc2-3)CC1	24	61*	13	63*	16	15	60*	20	8	9	50*
CC(C)(C)c1ccc(C2CC2C(=O)N/N=C\c2ccc[nH]2)cc1 (centres undefined)	23	88*	89*	42*	-14	71*	92*	3	43*	0	64*
CCN(CC)c1ccc(Nc2nc(N3CCOCC3)c3ccccc3n2)cc1	13	67*	34	60*	29	37	62*	31*	8	8	43*
CCCCOc1ncnc2c1[nH]c1ccc(OCC)cc12	-6	7	-21	-15	-17	2	·	·	·	·	·
Cc1cccnc1CN1CCN(C(=O)c2cc(COc3ccc4ncccc4c3)on2)CC1	-55	62*	30	63*	34	19	66*	27*	27*	-1	38*
Cc1cc(C(=O)CN2C(=O)c3ccccc3S2(=O)=O)c(C)n1CC1CCCO1 (centres undefined)	80*	83*	89*	93*	88*	88*	82*	54*	99*	86*	96*
CCOC(=O)N1CCC(NC(=O)C2CCCN(Cc3nc(-c4cccc(Cl)c4)oc3C)C2)CC1 (centres undefined)	13	54	15	48*	28	17	60*	34*	-9	0	29
COc1ccc(NS(=O)(=O)c2ccc(NC(=O)c3ccc(CN4CCOCC4)cc3)cc2)cc1	8	57*	37	64*	29	-2	28	13	3	-4	52*
CC1Cc2cc(S(=O)(=O)N3CCN(c4ccc(Cl)cc4)CC3)ccc2N1C(=O)C1CC1 (centres undefined)	22	-11	2	-8	5	1	·	·	·	·	·
COc1ccc2c(c1)N(C)/C(=C/c1cccc[n+]1C)S2	21	80*	41	56*	-5	38	84*	36*	29*	-4	21
S=C(NCCc1ccccc1)Nc1cccc2cnccc12	19	51	45	67*	18	28	58*	18	34*	1	61*
O=C(Nc1ccc(Cl)cc1)C1CCCN1S(=O)(=O)c1cccnc1 (centres undefined)	·	·	·	-9	-13	·	·	·	·	·	·
CCC(C)N(C(=O)CSc1nnc(-c2cc(OC)c(OC)c(OC)c2)o1)C(C)CC (centres undefined)	·	·	·	12	5	·	·	·	·	·	·
O=C(CN1C(=O)C2CCCCN2C(=O)c2ccccc21)N1CCCC1 (centres undefined)	·	·	·	3	0	·	·	·	·	·	·
OCC1OC(n2ccc3c(NO)ncnc32)C(O)C1O (centres undefined)	69*	75*	98*	47*	41	85*	60*	54*	69*	27*	28
COC(=O)[C@]12C[C@H](CC(=O)NCCCN3CCCC3=O)C(=O)N(Cc3ccc(Cl)cc3Cl)C1=C[C@H](C(C)C)O[C@@H]2C1CC1	·	·	·	16	19	·	·	·	·	·	·
O=C(Nc1ccccc1)C1=C[C@@H](C2CCCCC2)C[C@@H](OCCCCO)O1	9	68*	15	40*	30	11	80*	3	3	-33	13
CCN(CC)S(=O)(=O)c1ccc2c(c1)nc(CCC(=O)Nc1cccc(C(F)(F)F)c1)n2CC	-6	3	14	19	-12	5	·	·	·	·	·
CCCCOC(=O)c1[nH]c2c(c1C)C(=O)CC(c1cc(OC)c(OC)c(OC)c1)C2 (centres undefined)	31	52	28	71*	3	41	60*	24	12	12	63*
CC(NC(=O)c1cc(COc2ccc3ncccc3c2)on1)c1ccc(F)cc1 (centres undefined)	10	58*	40	69*	21	28	64*	43*	16	0	58*
SMILES	SRC1 inh	Gli-Sufu block	LRH-1 inv ag	COUP-TFII inh	NCOA2 inhibitor	NCOA3 inh	Gli antag conf	SufuKO cytotox	Wnt3a counter	Gal4-VP16 ctr	NR2F2 inh conf
COC(=O)C1=C(C)N(Cc2ccccc2C(F)(F)F)C(=NCc2cc(OC)c(OC)c(OC)c2)NC1c1ccc(Cl)cc1 (centres undefined)	·	·	·	41*	0	·	·	·	·	-10	-1
CCOc1c(Br)cc(CNc2ccc3c(c2)OCCO3)cc1OC	35	-9	55	-6	40	56	·	·	·	·	·
CCN1C(=O)CC(C(C)C)N(C2CCCC2)c2nc(Nc3ccc(C(=O)NC4CCN(C)CC4)cc3OC)ncc21 (centres undefined)	2	6	-4	·	·	10	·	·	·	·	·
CCC(C)NC(=O)COC(=O)Cc1sc(N)nc1-c1ccc(C)cc1 (centres undefined)	-5	0	17	-10	4	1	·	·	·	·	·
Cc1cccc(C)c1NC(=O)C1CCCN1S(=O)(=O)c1cccc2cccnc12 (centres undefined)	·	·	·	-7	-22	·	·	·	·	·	·
O=c1cc(CSc2nnc(-c3cccs3)n2Cc2ccccc2)nc2sc3ccccc3n12	0	62*	27	62*	29	10	57*	33*	37*	-8	15
COc1cccc(NC(=S)N2CCC(Cc3ccccc3)CC2)c1	-6	51	-19	-17	-9	-6	30	21	-46	·	·
C/C(=C\c1ccccc1F)C(=O)c1c(C)cc(C)[nH]c1=O	-13	6	14	15	5	-3	·	·	·	·	·
Cc1nn(Cc2ccc(Cl)cc2)c(C)c1NC(=O)Cn1nc([N+](=O)[O-])c(Cl)c1C	-1	51	-12	-11	-17	12	10	8	12	·	·
CC1(C)Oc2ccc(C(=O)N3CCCC3)cc2NC1=O	·	·	·	-1	16	·	·	·	·	·	·
O=C(NCc1cccs1)C1CCN(S(=O)(=O)c2cccc3ccccc23)CC1	·	·	·	-18	22	·	·	·	·	·	·

Assay outcomes (PubChem)
